Experimental data published in PubChem BioAssay (NCATS).
Records with an inconclusive call do not appear. Activity calls are given as the source filed them. Calls come from the whole dose curve; as a rule, active = well fitted inhibition curve with a large enough effect; inconclusive = small, poorly fitted or top-dose-only effect; inactive = flat fitted curve, though single readings scatter.

What follows are compounds tested against Calcium and integrin-binding protein 1 (Homo sapiens) (UniProt Q99828) (assay: Primary qHTS for Identification of Calcium Integrin Binding Protein 1 (CIB1) Competitor (AID 1508620; note: top concentration of the series differs between compounds)). Details: CIB1-GST / FITC-alphaIIb peptide fluorescence polarization; series mostly up to 114 µM; activity change, negative = inhibition: at the top concentration.
Calcium and integrin-binding protein 1 (Homo sapiens), sequence (Q99828 whole entry, looked up): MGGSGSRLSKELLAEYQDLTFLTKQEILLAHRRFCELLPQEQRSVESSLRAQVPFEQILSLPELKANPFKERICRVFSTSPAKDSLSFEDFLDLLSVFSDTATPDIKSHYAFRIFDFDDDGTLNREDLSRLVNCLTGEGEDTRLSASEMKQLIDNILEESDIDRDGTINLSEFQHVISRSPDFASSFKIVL
Procedure, shortened: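 Fluorescence polarization competition: GST-tagged CIB1 (1 uM final) preincubated with compound 15 min at room temperature, then FITC-labelled alphaIIb peptide (100 nM final) added. After 15 min at room temperature, polarization read at Ex 480/Em 540.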
% is set by controls: 0 for no effect and ±100 for the full control effect.

SMILES	activity change, negative = inhibition
Cc1cc(C)n2ncc(C(=O)NCc3ccco3)c2n1	-9.66% (inactive)
N#Cc1nc(Nc2cc(F)cc(F)c2)c2ncn(CCCO)c2n1	5.69% (inactive)
O=C(OCC#CCSc1nnc(-c2cccc3ccccc23)o1)C1CCCC1	-0.608% (inactive)
O=C(COc1ccccc1Br)NCCc1nc2ccccc2[nH]1	1.94% (inactive)
Cc1c(C(=O)O)[nH]c2c1C(=O)CC(c1ccco1)C2 (stereo not drawn)	-8.66% (inactive)
COc1ccc(C(=O)N(Cc2ccccc2)Cc2cccs2)c(O)c1	1.63% (inactive)
O=C1CCCC2=C1C(c1[nH]ncc1Cl)N=C(Nc1cccnc1)N2 (stereo not drawn)	-1.39% (inactive)
O=C(CSc1nnc(-c2cccc(S(=O)(=O)N3CCCC3)c2)n1-c1ccccc1)Nc1ccc(F)cc1	-0.658% (inactive)
COc1cc(-c2nc(Nc3ccc(F)c(F)c3)c3ccccc3n2)c(F)cn1	1.3% (inactive)
CCc1c(C)nc2cc(-c3ccc(OC)c(OC)c3)nn2c1N1CCCC1	-16.8% (inactive)
CN(CCc1cccs1)c1ncnc2ccc(-c3ccc4c(c3)OCO4)cc12	3.79% (inactive)
O=C(Nc1ccc2ccccc2c1)Nc1nnc(-c2ccc(Cl)cc2Cl)s1	1.78% (inactive)
COc1ccc(N2Cc3cccc(C(=O)O)c3C2=O)cc1OC	-0.408% (inactive)
Cn1nnnc1Sc1ncnc2scc(I)c12	-9.98% (inactive)
Cc1cc(C)nc(NC(=S)N2CCN(c3cccc([N+](=O)[O-])c3)CC2)c1	-21.9% (inactive)
Cc1cc(C)c(C)c(S(=O)(=O)N2CCN(S(=O)(=O)c3ccc4c(c3)OCCO4)CC2)c1C	-2.41% (inactive)
COc1ccc(C2Oc3ccccc3C(=O)N2Cc2ccccc2)cc1COc1ccc(NC(C)=O)cc1 (stereo not drawn)	-4.94% (inactive)
S=P(c1ccccc1)(c1ccccc1)c1nc(CCCc2ccccc2)n2ccccc12	-6.29% (inactive)
